{"source": "PubChem BioAssay (EPA / NIEHS)", "note": "The source made the active and inactive calls. Rule for the calls: active = hit-call score of the fitted dose curve at least 0.9, where 1 is the maximum; inactive = score below 0.9."}
{"assay": "STM_H9_OrnithineISnorm_perc: Stemina devTOX quickPredict H9 human embryonic stem cell (hESC)-based Assay for Ornithine (ORN) Metabolite Biomarker, Normalized (AID 2283712);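 note: ornithine released into spent medium during last day measured by mass spectrometry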", "excerpt": "STM_H9_secretome utilizes undifferentiated H9 cells to measure relative changes in two metabolites, ornithine (ORN) and cystine (CYSS) in the secretome, targeting a critical drop in the ORN/CYSS ratio as a biomarker for developmental toxicity.STM_H9_OrnithineISnorm is one of 10 components calculated in the STM_H9_secretome assay. It measures the integrated area of the endogenous ornithine normalized to the spiked-in isotopically labeled standard and to the median value of the 0.1% DMSO neutral control treatment using UPLC-HRMS technology.Data from the assay component STM_H9_OrnithineISnorm_perc was analyzed at the assay endpoint STM_H9_OrnithineISnorm_perc in the positive analysis fitting direction relative to DMSO as the negative control and baseline of activity. Using a type of binding reporter, gain or loss-of-signal activity can be used to understand relative metabolite change.\nH9 hESCs maintained in a pluripotent state were exposed to test compound for 72h with chemical replenishment with media replacement every 24h. Cell-conditioned media from the final 24-h treatment period was collected for analysis of the targeted biomarker, and cell viability of the corresponding cell layer was assessed. The chemical library was tested in blinded fashion. Each test plate included 1uM Methotrexate (MTX; Selleck Chemicals, Houston, Texas) as a positive reference, 5 nM MTX as a negative reference, 0.1% DMSO as the neutral (vehicle) control, and sample-level media blanks.H9 cell-conditioned media from the final 24-h treatment period was collected for analysis of the targeted biomarker and cell viability was measured from the corresponding cell layer. Cell viability was measured using the CellTiter-Fluor assay (Promega, Madison, Wisconsin) based on proteolytic cleavage of a substrate to fluorescent signal proportional to the number of living cells. The cell viability Relative Fluorescence Unit (RFU) was background corrected and normalized to mean RFU of the neutral control (0.1% DMSO). The collected H9-cell-conditioned media samples were processed for targeted biomarker analysis as described (Palmer et al., 2013). Briefly, spent media samples were deproteinized (40% acetonitrile) and processed for UPLC-HRMS. Data acquisition was performed using 4 separate UPLC-HRMS systems, consisting of an Agilent 1290 Infinity LC system (Agilent Technologies) interfaced with an Agilent high-resolution mass spectrometer (models G6520A, G6520B, G6530A, and G6224A). A Waters Acquity UPLC BEH Amide column (2.1mm x 50mm, 1.7lm particle size; Waters, Milford, Massachusetts) maintained at 40C was applied for separation of metabolites using a 6.5min solvent gradient with 0.1% formic acid in water and 0.1% formic acid in acetonitrile (1.0ml/min flow rate). Data were acquired using MassHunter Acquisition software (version B 04.00, Agilent Technologies). The extracted ion chromatogram (EIC) areas for ORN, CYSS, and their respective spike-in C13-standards were determined using the Agilent MassHunter Quantitative Analysis software, version B.05.00 or newer (Agilent Technologies), and data were normalized as described in Palmer et al. (2017)."}
{"smiles": "C=CCC1=C(C)[C@@H](OC(=O)[C@@H]2[C@@H](C=C(C)C)C2(C)C)CC1=O", "outcome": "inactive"}
{"smiles": "OC(c1ccc(Cl)cc1)(c1cncnc1)c1ccccc1Cl", "note": "(stereo not drawn)", "AC50": "50 µM (active)"}
{"smiles": "CON(C)C(=O)Nc1ccc(Cl)c(Cl)c1", "AC50": "50 µM (active)"}
{"smiles": "COc1ccc(C(c2ccc(OC)cc2)C(Cl)(Cl)Cl)cc1", "outcome": "inactive"}
{"smiles": "C=CC1(C)OC(=O)N(c2cc(Cl)cc(Cl)c2)C1=O", "note": "(stereo not drawn)", "outcome": "inactive"}
{"smiles": "CCOC(=O)CC(SP(=S)(OC)OC)C(=O)OCC", "note": "(stereo not drawn)", "AC50": "76.9 µM (active)"}
{"smiles": "CCCCNC(=O)n1c(NC(=O)OC)nc2ccccc21", "AC50": "6.13 µM (active)"}
{"smiles": "CCc1nn(C)c(C(=O)NCc2ccc(C(C)(C)C)cc2)c1Cl", "AC50": "1.84 µM (active)"}
{"smiles": "CCNc1nc(Cl)nc(NCC)n1", "AC50": "0.053 µM (active)"}
{"smiles": "CC1COC(Cn2cncn2)(c2ccc(Oc3ccc(Cl)cc3)cc2Cl)O1", "note": "(stereo not drawn)", "AC50": "3.93 µM (active)"}
{"smiles": "N#Cc1nn(-c2c(Cl)cc(C(F)(F)F)cc2Cl)c(N)c1S(=O)C(F)(F)F", "note": "(stereo not drawn)", "AC50": "35.5 µM (active)"}
{"smiles": "CCNc1nc(Cl)nc(NC(C)C)n1", "AC50": "0.12 µM (active)"}
{"smiles": "CC(C)(C)c1ccc(CSc2cnn(C(C)(C)C)c(=O)c2Cl)cc1", "AC50": "0.0663 µM (active)"}
{"smiles": "CCCC1COC(Cn2cncn2)(c2ccc(Cl)cc2Cl)O1", "note": "(stereo not drawn)", "AC50": "85.5 µM (active)"}
{"smiles": "CCCCOC(=O)c1ccccc1C(=O)OCCCC", "AC50": "76.3 µM (active)"}
{"smiles": "CN(C)C(=S)SSC(=S)N(C)C", "AC50": "17.7 µM (active)"}
{"smiles": "COC(=O)N(OC)c1ccccc1COc1ccn(-c2ccc(Cl)cc2)n1", "AC50": "0.85 µM (active)"}
{"smiles": "C#CCOS(=O)OC1CCCCC1Oc1ccc(C(C)(C)C)cc1", "note": "(stereo not drawn)", "AC50": "3.33 µM (active)"}
{"smiles": "CCCCC(CC)COC(=O)c1ccccc1C(=O)OCC(CC)CCCC", "note": "(stereo not drawn)", "outcome": "inactive"}
{"smiles": "COC(=O)c1ccccc1C(=O)OC", "outcome": "inactive"}
{"smiles": "COc1nc(NC(C)C)nc(NC(C)C)n1", "outcome": "inactive"}
{"smiles": "CCON=C(CC)C1=C(O)CC(c2c(C)cc(C)cc2C)CC1=O", "note": "(stereo not drawn)", "outcome": "inactive"}
{"smiles": "CO/C=C(/C(=O)OC)c1ccccc1Oc1cc(Oc2ccccc2C#N)ncn1", "outcome": "inactive"}
